PubChem BioAssay AID588591 (National Center for Advancing Translational Sciences (NCATS), 2011)
The campaign covered roughly 390,000 compounds. About 4,700 (1.2%) were called active. A call without a number means that no potency is given here. Another 4% or so got no clear call; they are omitted. This is one part of a sample in which actives are shown more often than they occur. Calls follow the shape of the dose curve; as a rule, active = well fitted inhibition curve with a large enough effect; inconclusive = small, poorly fitted or top-dose-only effect, or another doubt; inactive = no such curve, though single readings can be large or run the other way.

Molecular target: DNA polymerase eta (Homo sapiens) (UniProt Q9Y253)
Sequence (Q9Y253 whole entry, looked up): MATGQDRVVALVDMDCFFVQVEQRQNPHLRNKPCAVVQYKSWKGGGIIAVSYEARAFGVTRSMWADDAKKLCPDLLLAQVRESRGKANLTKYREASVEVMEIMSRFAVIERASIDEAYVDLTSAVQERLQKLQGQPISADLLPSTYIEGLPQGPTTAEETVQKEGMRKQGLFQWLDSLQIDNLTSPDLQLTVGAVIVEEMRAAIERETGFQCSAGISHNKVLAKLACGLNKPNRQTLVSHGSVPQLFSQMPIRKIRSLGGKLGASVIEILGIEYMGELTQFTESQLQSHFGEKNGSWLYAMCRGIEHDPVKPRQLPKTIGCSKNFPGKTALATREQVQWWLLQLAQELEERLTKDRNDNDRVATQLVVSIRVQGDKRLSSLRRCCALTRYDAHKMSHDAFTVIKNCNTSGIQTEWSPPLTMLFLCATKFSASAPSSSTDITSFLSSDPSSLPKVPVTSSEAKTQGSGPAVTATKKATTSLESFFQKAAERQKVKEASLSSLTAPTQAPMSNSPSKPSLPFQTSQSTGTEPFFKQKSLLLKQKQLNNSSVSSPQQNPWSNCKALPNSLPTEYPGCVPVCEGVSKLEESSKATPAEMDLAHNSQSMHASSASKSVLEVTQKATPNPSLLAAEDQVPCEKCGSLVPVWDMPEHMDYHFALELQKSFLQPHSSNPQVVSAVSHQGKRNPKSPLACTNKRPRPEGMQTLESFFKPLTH
Experiment: qHTS for Inhibitors of Polymerase Eta
Settings: recombinant Pol eta, fluorescent DNA replication assay; series mostly up to 114 µM
Procedure, shortened: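 Pol eta (10 nM) was preincubated with compounds for 15 min at room temperature, after which fluorescent replication substrate (50 nM final) was added to start the reaction. Fluorescence was read kinetically at 0 and 10 min.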
Potency is read from the fitted curve at half-maximal effect.

| Structure (SMILES) | Potency |
| --- | --- |
| O=C1CSC(=S)N1/N=C/c1ccc(O)c([N+](=O)[O-])c1 | 6.31 µM (active) |
| CC(=O)Nc1c(C)nn(-c2ccccc2)c1N1CCC(C(=O)Nc2cc(Cl)ccc2C)CC1 | inactive |
| Cc1ccc2c(c1)c1c(c(=O)n(-c3ccccc3)c(=O)n1CC(=O)c1ccc(Cl)cc1)n2C | inactive |
| Cc1ccc(-c2nc(SCc3ccc(Br)cc3)n3[nH]c(=O)cc3n2)cc1 | 20 µM (active) |
| CCN(CC)Cc1nc2sc(C)c(C)c2c(=O)[nH]1 | inactive |
| Cc1cccc(C(=O)NC(=S)N2CCN(c3ccc([N+](=O)[O-])cc3)CC2)c1 | inactive |
| COc1ccc(NC(=O)CCCc2nnc3n(CCC(C)C)c(=O)c4sccc4n23)c(OC)c1 | inactive |
| Cc1ccc(OCC(=O)OCc2cc(=O)n3nc(C4CC4)sc3n2)cc1 | inactive |
| COc1ccccc1C(=O)NC(=O)COC(=O)c1ccco1 | inactive |
| Cn1c(=O)sc2cc(NS(=O)(=O)c3ccc(C(C)(C)C)cc3)ccc21 | inactive |
| CCC(C)OC(=O)C(C)Oc1ccc(-c2ccccc2)cc1 (stereo not given) | inactive |
| Cc1ccc(-n2ncc3c(=O)n(Cc4cccc(C(F)(F)F)c4)cnc32)cc1C | inactive |
| O=C(COc1ccc(Cl)cc1)N(Cc1ccco1)Cc1ccco1 | inactive |
| Cc1ccccc1NC(=O)CN1C(=O)C(C)(C)c2ccccc21 | inactive |
| Cc1cc(/C=N/Nc2ccc([N+](=O)[O-])cn2)c(C)n1-c1cccc(C(=O)O)c1 | 22.4 µM (active) |
| CCOC(=O)c1ccc(NC(=O)Cn2c(=O)cc(C)c3c(C)nn(-c4cccc(F)c4)c32)cc1 | inactive |
| Cc1ccc(Cl)cc1NC(=O)COC(=O)C1CCCCC1 | inactive |
| CCc1ccc(S(=O)(=O)c2nnn3c2nc(NCc2ccccc2OC)c2cc(Cl)ccc23)cc1 | inactive |
| CCCCCCc1cc2cc(-c3nnc(-c4ccccc4)o3)c(=O)oc2cc1O | 39.8 µM (active) |
| CCOC(=O)c1c(C)[nH]c2c1-c1ccccc1C(=O)C2=O | 3.16 µM (active) |
| COc1cccc(NC(=O)C(=O)NCC(c2ccc3c(c2)OCO3)N2CCN(C)CC2)c1 (stereo not given) | inactive |
| O=C(CN1CCN(c2ncc(C(F)(F)F)cc2Cl)CC1)Nc1ccc2c(c1)OCO2 | inactive |
| CC(=O)Nc1ccc(NC(=O)C2CCCN(S(=O)(=O)c3ccc4c(c3)CCCC(=O)N4)C2)cc1 (stereo not given) | inactive |
| O=C(CCS(=O)(=O)c1ccc2c(c1)NC(=O)CO2)Nc1cccc(C(F)(F)F)c1 | inactive |
| COc1ccccc1N1CC(C(=O)Nc2nnc(SCC(=O)NCC3CCCO3)s2)CC1=O (stereo not given) | inactive |

| Structure (SMILES) | Potency |
| --- | --- |
| Cn1nnc2c(N3CCN(c4ccccc4)CC3)ncnc21 | inactive |
| CC(C)(C)NC(=O)CSc1nc(-c2ccc(F)cc2)cc(C(F)(F)F)n1 | inactive |
| CCCCOC(=O)CSc1ncnc2sc3c(c12)CCC(C)C3 (stereo not given) | inactive |
| O=C(CSCc1cnn(-c2ccccc2)c1-n1cccc1)NCc1ccc(Cl)cc1 | inactive |
| O=C(c1cccs1)c1cn(CCOc2ccc(Cl)cc2)c2ccccc12 | inactive |
| O=C(CC(c1cccs1)N1Cc2ccccc2C1=O)Nc1ccc(F)cc1F (stereo not given) | inactive |
| Cc1ccc(S(=O)(=O)c2nc(-c3cccs3)oc2N2CCCCC2)cc1 | inactive |
| Cc1cc(=O)n2[nH]c(-c3sccc3-n3c(C)ccc3C)cc2n1 | 22.4 µM (active) |
| Cc1cc2ccccc2n1CCNC(=O)c1ccc(F)cc1 | inactive |
| CC1CCCN(c2nc3c(S(=O)(=O)c4ccc(C(C)C)cc4)nnn3c3ccsc23)C1 (stereo not given) | inactive |
| CCCN(CCC)CCCNC(=O)Cn1cc2c(n1)-c1c(oc(C(=O)N3CCCC3)c1C)CC2 | inactive |
| CCOc1ccc(-n2nc3ccc(NC(=O)c4ccc(OC)c(Cl)c4)cc3n2)cc1 | inactive |
| CCCCC12CN3CC(C)(CN(C1)C3c1ccc(O)c(OC)c1)C2=O (stereo not given) | inactive |
| Cc1cccc(NC(=O)CSc2nc3c(oc4ccccc43)c(=O)n2-c2ccc(F)cc2)c1 | inactive |
| COc1ccc2c(c1)c(=O)c(C(=O)c1ccccc1)cn2CC(=O)Nc1ccc2c(c1)OCCO2 | inactive |
| COC(=O)c1ccc(COc2ccc(/C=C/C(=O)c3ccc(OC)c(CSCC(=O)O)c3)cc2OC)cc1 | 20 µM (active) |
| Cc1cccc(NC(c2cccc(F)c2)c2ccc3ccc(C)nc3c2O)n1 (stereo not given) | inactive |
| COc1ccc(-c2cn3c(C)c(C(=O)Nc4cc(C)cc(C)c4)sc3n2)cc1 | inactive |
| COc1cccc(C(c2c(O)cc(C)n(Cc3ccco3)c2=O)N2CCN(c3ccccc3)CC2)c1 (stereo not given) | inactive |
| COc1cccc(N2CC(NC(=O)/C=C\c3ccccc3)CC2=O)c1 (stereo not given) | inactive |
| Cc1ccc(NC(=O)Cn2cnc3nc4c(cc3c2=O)CCCC4)cc1Cl | inactive |
| Cc1ccc(Cl)cc1NC(=O)Cc1ccc(-n2c(C)nc3cccnc32)cc1 | inactive |
| Fc1ccc(C(Nc2ccc(Cl)c(C(F)(F)F)c2)c2nnc(-c3ccccc3)o2)cc1 (stereo not given) | inactive |
| Cc1ccc(NC(=O)c2ccc3[nH]c(C)cc(=O)c3c2)c(C)c1 | inactive |
| O=C(CS(=O)(=O)c1cccc2nsnc12)N1CCN(c2cccc(Cl)c2)CC1 | inactive |

| Structure (SMILES) | Potency |
| --- | --- |
| O=C(O)C(c1ccccc1)N1C(=O)/C(=C\c2ccc(-c3cccc(Cl)c3)o2)SC1=S (stereo not given) | 44.7 µM (active) |
| CCOC(=O)c1cccc(NC(=O)Cn2cnc3nc4c(cc3c2=O)CCCC4)c1 | inactive |
| Cc1nc2nc(SCC(=O)NCc3ccco3)nn2c(C)c1Cc1ccccc1 | 44.7 µM (active) |
| O=C(COC(=O)c1ccccc1O)NCc1ccco1 | 79.4 µM (active) |
| CC(C)CN(CC(C)C)C(=O)CN1c2cccc3cccc(c23)S1(=O)=O | inactive |
| CC(=O)Nc1ccc(C(=O)OCC(=O)Nc2ccc([N+](=O)[O-])cc2C(F)(F)F)cc1 | inactive |
| CCSc1nnc(NC(=O)c2cc(=O)c3cc(C)c(C)cc3o2)s1 | inactive |
| COc1ccccc1NC(=O)Cn1cnc2ccc(S(=O)(=O)N3CCC(C)CC3)cc2c1=O | inactive |
| Cc1ccc(C)c(N2CCN(C(c3ccccc3)c3nnc(-c4ccccc4)o3)CC2)c1 (stereo not given) | inactive |
| COc1ccc(Cl)cc1S(=O)(=O)Nc1cccc(C(=O)O)c1 | inactive |
| Cc1c(-c2cccc(NC(=O)C(C)(C)C)c2)nc2ncccn12 | inactive |
| Cc1c(C)n(Cc2ccc(Cl)cc2)c2ccc(C(=O)N3CCN(c4ccccc4F)CC3)cc12 | inactive |
| CCN(CC)CCNc1ncnc2c1cnn2-c1cc(Cl)ccc1C | inactive |
| O=C(CC1C(=O)N(c2ccccc2)C(=O)N1CCc1cccs1)Nc1ccc(F)cc1 (stereo not given) | inactive |
| CC(=O)c1sc2nc(SCC(=O)N3CCCCC3)[nH]c(=O)c2c1C | 10 µM (active) |
| CCOc1ccccc1CNCc1c(C(=O)O)c(C)n(Cc2ccc(C)cc2)c1C | inactive |
| O=C(CCS(=O)(=O)c1cc(Br)cc2c1N(C(=O)C1CC1)CC2)Nc1ccc(Br)cc1F | inactive |
| O=C(CCC(=O)N1CC2CCCN2c2ccccc21)NCc1ccccc1Cl (stereo not given) | inactive |
| Fc1ccc(Nc2nc(SCc3ccccc3Cl)nc3ccccc23)cc1 | inactive |
| COC(=O)c1ccc(C(NC(=O)OCc2ccccc2)/C(C)=C/[C@@H](C)C(=O)NCc2ccc(OC)c(OC)c2)cc1 (stereo not given in full) | inactive |
| Cc1ccccc1C(=O)Nc1nnc(S(=O)(=O)N(C)c2ccc(Cl)cc2)s1 | inactive |
| C=CC1=C(C(=O)O)N2C(=O)[C@@H](NC(=O)/C(=N\OCC(=O)O)c3csc(N)n3)[C@H]2SC1 | 7.08 µM (active) |
| Cc1cccc(NC(=O)c2ccc(F)c(S(=O)(=O)N(C)C3CCCCC3)c2)c1 | inactive |
| COc1cc(CCC(=O)OCC(=O)Nc2cccc(S(N)(=O)=O)c2)cc(OC)c1OC | inactive |
| N#Cc1c(-c2cccs2)nc(SCC(=O)c2ccc(Br)cc2)[nH]c1=O | 35.5 µM (active) |

| Structure (SMILES) | Potency |
| --- | --- |
| O=[N+]([O-])c1ccc(C=Nc2ccc(Cl)cc2Cl)s1 | 89.1 µM (active) |
| COc1cccc(CNC(=O)CN2C(=O)CCc3cc(S(=O)(=O)N4CCOCC4)ccc32)c1 | inactive |
| O=C(Nc1nnc(S(=O)(=O)N2CCCCCC2)s1)c1cccc(Br)c1 | inactive |
| COC(=O)c1ccccc1NS(=O)(=O)c1ccc2c(c1)CCCN2C(C)=O | inactive |
| COc1c(Cl)cc(C(=O)N(Cc2ccccc2F)C2CCS(=O)(=O)C2)cc1Cl (stereo not given) | inactive |
| COc1ccc(N(CC(=O)NCCc2ccc(Cl)cc2)S(=O)(=O)c2c(C)nn(C)c2C)cc1 | inactive |
| CC(CNC(=O)c1nnc(Cc2cccc(F)c2)o1)c1ccccc1 (stereo not given) | inactive |
| Cc1c(OC(C)C(=O)N[C@@H](Cc2ccccc2)C(=O)O)ccc2c3c(c(=O)oc12)CCCC3 (stereo not given in full) | inactive |
| CCOC(=O)C1CCC(CN(Cc2ccc(OC)cc2)S(=O)(=O)c2ccc(F)c(C(=O)Nc3cc(C)ccc3C)c2)CC1 (stereo not given) | inactive |
| CCN(CC)c1ccc(NS(=O)(=O)c2cc(-c3cc(C)no3)ccc2C)c(C)c1 | inactive |
| O=C(CSc1ncc(-c2ccccc2)[nH]1)Nc1ccc(F)cc1F | inactive |
| Cc1oc(-c2ccccc2)nc1Cn1c(SCc2cccc(C(F)(F)F)c2)nc2cccnc21 | inactive |
| CCOc1ccc(N(C)S(=O)(=O)c2cc(-c3cnc(C)o3)ccc2OC)cc1 | inactive |
| Cc1ccc(Cc2cnc(N)s2)o1 | 79.4 µM (active) |
| CCCn1c2ccccc2c2cnn(CC(=O)NCC3CCN(Cc4ccc(C)cc4)CC3)c(=O)c21 | inactive |
| CCOC(=O)c1c(S(=O)(=O)NCC(=O)Nc2ccc(Cl)c(C(F)(F)F)c2)c(C)n(C)c1C | inactive |
| COc1ccc(C2Sc3ccccc3NC3=C2C(=O)c2ccccc23)c(OC)c1OC (stereo not given) | inactive |
| Cc1ccc(NS(=O)(=O)c2ccc(N/N=C/c3ccccc3OCC(=O)O)c([N+](=O)[O-])c2)c(C)c1 | 70.8 µM (active) |
| Cc1ccc(-c2cc(C(F)(F)F)n3ncc(C(=O)N4CCCCC4c4cccnc4)c3n2)cc1 (stereo not given) | inactive |
| O=C(CCc1ccccc1)NCc1ccc2c(c1)CCN2C(=O)c1ccccc1 | inactive |
| Cc1ccc(C)c(NS(=O)(=O)c2ccc(OCC(=O)NCc3cccnc3)cc2)c1 | inactive |
| NC1CCN(O)C1=O (stereo not given) | inactive |
| O=C1C(Cl)=C(Oc2ccccc2)C(=O)c2ccccc21 | 7.94 µM (active) |
| C#CCOCCOCCOCCNc1nc(N2CCN(C(=O)[C@H](CCC(=O)O)n3cc(C(N)CO)nn3)CC2)nc(N2CCN(C(=O)[C@H](Cc3ccc(O)cc3)n3cc(C(N)[C@H](C)CC)nn3)CC2)n1 (stereo not given in full) | inactive |
| COC(=O)c1sc(-c2ccc(C(C)(C)C)cc2)cc1NC(=O)/C=C/C(=O)O | 79.4 µM (active) |
